Assay [1] has as its target T1, Inhibitor of nuclear factor kappa-B kinase subunit epsilon (Homo sapiens) (UniProt Q14164).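 Also: reported values are averaged percent inhibition figures against human IKKε.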
T1 sequence (whole entry): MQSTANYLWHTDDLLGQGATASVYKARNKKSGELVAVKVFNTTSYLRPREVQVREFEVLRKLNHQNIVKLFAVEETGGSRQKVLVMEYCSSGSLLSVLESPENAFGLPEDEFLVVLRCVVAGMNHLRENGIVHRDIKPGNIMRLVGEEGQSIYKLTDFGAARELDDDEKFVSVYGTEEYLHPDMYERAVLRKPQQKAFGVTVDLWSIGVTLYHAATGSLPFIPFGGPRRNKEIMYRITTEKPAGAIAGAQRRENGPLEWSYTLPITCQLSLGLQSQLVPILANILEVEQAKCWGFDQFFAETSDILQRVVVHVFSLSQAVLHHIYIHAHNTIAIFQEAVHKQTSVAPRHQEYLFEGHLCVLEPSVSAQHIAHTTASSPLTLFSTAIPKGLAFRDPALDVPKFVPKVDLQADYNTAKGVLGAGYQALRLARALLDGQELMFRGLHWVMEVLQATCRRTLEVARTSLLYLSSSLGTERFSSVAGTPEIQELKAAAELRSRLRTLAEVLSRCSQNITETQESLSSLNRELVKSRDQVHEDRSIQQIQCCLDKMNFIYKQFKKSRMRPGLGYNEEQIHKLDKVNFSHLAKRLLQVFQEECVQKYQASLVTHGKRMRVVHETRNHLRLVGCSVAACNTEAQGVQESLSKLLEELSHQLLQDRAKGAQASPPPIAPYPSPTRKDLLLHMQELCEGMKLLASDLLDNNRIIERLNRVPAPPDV
As to conditions: at 1 µM.

Assay [2] concerns the target T2, Serine/threonine-protein kinase Nek1 (Homo sapiens) (UniProt Q96PY6).
T2 sequence (whole entry): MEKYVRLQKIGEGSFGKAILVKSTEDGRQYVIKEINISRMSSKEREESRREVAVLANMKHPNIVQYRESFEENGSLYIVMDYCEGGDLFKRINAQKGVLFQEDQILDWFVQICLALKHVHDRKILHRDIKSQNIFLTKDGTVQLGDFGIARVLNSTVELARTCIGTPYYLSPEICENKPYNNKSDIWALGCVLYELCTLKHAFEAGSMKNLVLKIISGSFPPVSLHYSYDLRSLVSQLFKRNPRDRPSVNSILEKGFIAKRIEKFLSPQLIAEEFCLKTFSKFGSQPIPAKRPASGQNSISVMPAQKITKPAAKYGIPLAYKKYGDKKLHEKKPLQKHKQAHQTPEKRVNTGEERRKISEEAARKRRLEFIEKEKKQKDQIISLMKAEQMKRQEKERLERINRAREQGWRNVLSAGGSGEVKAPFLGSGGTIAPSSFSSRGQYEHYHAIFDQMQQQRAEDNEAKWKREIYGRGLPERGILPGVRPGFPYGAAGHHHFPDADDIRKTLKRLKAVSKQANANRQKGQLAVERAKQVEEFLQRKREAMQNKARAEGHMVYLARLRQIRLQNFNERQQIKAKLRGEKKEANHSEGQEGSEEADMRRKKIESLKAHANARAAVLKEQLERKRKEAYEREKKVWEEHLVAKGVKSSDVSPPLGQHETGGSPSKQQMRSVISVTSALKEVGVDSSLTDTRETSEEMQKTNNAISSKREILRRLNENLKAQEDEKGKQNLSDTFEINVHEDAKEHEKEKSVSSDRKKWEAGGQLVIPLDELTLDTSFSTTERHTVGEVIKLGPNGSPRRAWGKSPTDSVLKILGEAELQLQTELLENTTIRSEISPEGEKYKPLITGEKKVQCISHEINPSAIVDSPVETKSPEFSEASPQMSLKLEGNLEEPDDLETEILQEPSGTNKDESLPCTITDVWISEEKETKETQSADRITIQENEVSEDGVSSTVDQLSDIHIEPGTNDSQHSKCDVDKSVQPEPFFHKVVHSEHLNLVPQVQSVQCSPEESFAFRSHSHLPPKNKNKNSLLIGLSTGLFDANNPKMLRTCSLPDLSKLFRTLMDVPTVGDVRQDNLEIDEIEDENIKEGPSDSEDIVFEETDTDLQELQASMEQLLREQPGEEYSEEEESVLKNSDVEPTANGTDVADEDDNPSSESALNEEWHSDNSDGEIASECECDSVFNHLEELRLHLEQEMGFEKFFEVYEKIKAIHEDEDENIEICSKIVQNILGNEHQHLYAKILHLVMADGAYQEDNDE
The conditions noted are these: at 0.1 µM.

For assay [3], the target named is T2, Serine/threonine-protein kinase Nek1 (Homo sapiens). The conditions noted are these: at 1 µM.
Assay [4] addresses T3, Serine/threonine-protein kinase Nek2 (Homo sapiens) (UniProt P51955).
T3 sequence (whole entry): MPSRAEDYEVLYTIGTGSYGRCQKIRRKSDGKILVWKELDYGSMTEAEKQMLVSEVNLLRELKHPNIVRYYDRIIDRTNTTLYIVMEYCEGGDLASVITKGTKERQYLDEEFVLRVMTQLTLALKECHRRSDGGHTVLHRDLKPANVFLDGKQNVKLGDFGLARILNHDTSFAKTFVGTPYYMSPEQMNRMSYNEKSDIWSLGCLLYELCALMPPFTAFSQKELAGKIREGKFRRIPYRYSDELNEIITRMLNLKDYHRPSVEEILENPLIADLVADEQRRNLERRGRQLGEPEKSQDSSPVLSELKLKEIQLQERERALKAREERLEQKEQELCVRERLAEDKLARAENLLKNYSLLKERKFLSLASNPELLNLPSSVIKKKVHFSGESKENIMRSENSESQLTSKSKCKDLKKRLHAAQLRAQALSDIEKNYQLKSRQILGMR
The conditions noted are these: at 0.1 µM.

Assay [5] concerns the target T3, Serine/threonine-protein kinase Nek2 (Homo sapiens). The conditions noted are these: at 1 µM.
Assay [6] addresses Serine/threonine-protein kinase Nek6 (Homo sapiens) (UniProt Q9HC98). As to conditions: at 0.1 µM.
The target is the same in assay [7]. As to conditions: at 1 µM.
For assay [8], the target named is Serine/threonine-protein kinase Nek7 (Homo sapiens) (UniProt Q8TDX7). As to conditions: at 0.1 µM.
Sequence of Serine/threonine-protein kinase Nek7 (Homo sapiens) (Q8TDX7 whole entry, looked up): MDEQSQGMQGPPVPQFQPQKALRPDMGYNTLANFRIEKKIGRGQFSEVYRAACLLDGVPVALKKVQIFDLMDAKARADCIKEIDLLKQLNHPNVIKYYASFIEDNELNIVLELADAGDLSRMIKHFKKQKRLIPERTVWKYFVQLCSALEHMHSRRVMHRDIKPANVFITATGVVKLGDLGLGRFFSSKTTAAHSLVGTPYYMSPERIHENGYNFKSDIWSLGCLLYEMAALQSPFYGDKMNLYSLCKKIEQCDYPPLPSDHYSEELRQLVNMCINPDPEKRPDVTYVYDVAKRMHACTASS
Assay [9] has the same target. As to conditions: at 1 µM.
The target of assay [10] is T4, Serine/threonine-protein kinase Nek9 (Homo sapiens) (UniProt Q8TD19).
T4 sequence (whole entry): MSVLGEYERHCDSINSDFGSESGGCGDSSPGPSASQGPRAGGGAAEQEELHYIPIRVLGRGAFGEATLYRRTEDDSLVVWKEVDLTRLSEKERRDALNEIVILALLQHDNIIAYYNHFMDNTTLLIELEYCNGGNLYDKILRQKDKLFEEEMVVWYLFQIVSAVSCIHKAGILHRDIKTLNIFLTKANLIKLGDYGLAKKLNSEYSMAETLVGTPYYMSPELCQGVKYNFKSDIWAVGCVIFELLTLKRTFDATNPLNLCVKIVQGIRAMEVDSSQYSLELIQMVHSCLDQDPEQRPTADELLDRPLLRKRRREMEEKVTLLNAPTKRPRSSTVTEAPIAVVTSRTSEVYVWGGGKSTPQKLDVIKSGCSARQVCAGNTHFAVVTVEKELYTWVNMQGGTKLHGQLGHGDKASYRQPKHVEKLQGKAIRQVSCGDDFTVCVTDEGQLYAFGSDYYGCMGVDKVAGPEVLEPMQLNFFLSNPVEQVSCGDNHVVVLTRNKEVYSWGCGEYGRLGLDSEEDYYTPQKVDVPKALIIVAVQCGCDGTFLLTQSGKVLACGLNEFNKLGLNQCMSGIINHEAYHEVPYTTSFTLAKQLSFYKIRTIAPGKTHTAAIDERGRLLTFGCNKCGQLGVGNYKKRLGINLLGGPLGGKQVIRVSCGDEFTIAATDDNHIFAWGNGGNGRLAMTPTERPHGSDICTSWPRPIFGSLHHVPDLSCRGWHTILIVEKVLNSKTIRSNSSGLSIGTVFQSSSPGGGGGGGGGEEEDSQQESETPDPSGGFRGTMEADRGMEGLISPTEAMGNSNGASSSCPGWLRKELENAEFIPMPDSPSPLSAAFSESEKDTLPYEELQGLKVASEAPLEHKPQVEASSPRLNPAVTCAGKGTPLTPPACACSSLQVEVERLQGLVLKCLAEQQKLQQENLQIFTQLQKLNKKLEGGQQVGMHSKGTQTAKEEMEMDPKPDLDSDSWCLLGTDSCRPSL
The conditions noted are these: at 0.1 µM.

Assay [11] concerns the target T4, Serine/threonine-protein kinase Nek9 (Homo sapiens). The conditions noted are these: at 1 µM.
The target of assay [12] is Serine/threonine-protein kinase PLK1 (Homo sapiens) (UniProt P53350). As to conditions: at 0.1 µM.
Sequence of Serine/threonine-protein kinase PLK1 (Homo sapiens) (P53350 whole entry): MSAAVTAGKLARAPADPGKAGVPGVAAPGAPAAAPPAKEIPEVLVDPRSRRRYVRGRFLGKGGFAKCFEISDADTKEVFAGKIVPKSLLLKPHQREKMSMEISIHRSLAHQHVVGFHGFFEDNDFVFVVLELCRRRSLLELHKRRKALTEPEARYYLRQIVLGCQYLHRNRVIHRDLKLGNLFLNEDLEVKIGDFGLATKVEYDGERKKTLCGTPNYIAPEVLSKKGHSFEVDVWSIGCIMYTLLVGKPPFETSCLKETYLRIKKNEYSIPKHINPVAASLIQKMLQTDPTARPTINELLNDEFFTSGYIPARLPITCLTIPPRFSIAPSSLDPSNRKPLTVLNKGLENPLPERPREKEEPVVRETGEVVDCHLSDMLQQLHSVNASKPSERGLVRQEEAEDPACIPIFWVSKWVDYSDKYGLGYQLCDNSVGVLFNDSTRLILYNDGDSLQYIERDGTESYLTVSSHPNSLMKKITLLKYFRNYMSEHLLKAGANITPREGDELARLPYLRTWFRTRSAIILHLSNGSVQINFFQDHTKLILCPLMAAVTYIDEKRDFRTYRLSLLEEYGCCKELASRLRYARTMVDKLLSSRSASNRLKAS
For assay [13] the target is unchanged. As to conditions: at 1 µM.
The target in assay [14] is T5, Dual specificity protein kinase TTK (Homo sapiens) (UniProt P33981).
T5 sequence (whole entry): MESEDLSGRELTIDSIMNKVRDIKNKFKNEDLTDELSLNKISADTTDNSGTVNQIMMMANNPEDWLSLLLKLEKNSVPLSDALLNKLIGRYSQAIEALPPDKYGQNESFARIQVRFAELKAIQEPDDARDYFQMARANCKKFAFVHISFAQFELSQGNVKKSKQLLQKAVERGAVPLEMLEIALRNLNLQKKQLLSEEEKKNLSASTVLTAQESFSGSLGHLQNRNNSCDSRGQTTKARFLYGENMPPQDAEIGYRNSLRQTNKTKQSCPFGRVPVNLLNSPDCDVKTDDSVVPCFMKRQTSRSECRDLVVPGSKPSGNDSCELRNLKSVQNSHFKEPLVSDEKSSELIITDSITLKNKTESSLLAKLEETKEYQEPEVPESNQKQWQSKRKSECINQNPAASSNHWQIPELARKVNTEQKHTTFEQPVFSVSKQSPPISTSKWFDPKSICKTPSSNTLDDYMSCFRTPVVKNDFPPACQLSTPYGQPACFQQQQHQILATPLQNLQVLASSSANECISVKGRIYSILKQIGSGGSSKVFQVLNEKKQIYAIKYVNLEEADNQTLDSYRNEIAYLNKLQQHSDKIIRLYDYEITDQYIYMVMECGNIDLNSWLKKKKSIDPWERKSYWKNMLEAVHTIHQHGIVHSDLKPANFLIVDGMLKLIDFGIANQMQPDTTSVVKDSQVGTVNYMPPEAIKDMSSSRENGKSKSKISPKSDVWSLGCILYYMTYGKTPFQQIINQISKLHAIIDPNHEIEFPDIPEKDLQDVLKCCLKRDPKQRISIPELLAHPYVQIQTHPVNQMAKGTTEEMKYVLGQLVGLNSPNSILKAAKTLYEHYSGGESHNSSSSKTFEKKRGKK
The conditions noted are these: at 0.1 µM.

The test system of assay [15] is T6, Receptor-type tyrosine-protein kinase FLT3 (Homo sapiens), P36888 [D835Y].
T6 sequence (whole entry): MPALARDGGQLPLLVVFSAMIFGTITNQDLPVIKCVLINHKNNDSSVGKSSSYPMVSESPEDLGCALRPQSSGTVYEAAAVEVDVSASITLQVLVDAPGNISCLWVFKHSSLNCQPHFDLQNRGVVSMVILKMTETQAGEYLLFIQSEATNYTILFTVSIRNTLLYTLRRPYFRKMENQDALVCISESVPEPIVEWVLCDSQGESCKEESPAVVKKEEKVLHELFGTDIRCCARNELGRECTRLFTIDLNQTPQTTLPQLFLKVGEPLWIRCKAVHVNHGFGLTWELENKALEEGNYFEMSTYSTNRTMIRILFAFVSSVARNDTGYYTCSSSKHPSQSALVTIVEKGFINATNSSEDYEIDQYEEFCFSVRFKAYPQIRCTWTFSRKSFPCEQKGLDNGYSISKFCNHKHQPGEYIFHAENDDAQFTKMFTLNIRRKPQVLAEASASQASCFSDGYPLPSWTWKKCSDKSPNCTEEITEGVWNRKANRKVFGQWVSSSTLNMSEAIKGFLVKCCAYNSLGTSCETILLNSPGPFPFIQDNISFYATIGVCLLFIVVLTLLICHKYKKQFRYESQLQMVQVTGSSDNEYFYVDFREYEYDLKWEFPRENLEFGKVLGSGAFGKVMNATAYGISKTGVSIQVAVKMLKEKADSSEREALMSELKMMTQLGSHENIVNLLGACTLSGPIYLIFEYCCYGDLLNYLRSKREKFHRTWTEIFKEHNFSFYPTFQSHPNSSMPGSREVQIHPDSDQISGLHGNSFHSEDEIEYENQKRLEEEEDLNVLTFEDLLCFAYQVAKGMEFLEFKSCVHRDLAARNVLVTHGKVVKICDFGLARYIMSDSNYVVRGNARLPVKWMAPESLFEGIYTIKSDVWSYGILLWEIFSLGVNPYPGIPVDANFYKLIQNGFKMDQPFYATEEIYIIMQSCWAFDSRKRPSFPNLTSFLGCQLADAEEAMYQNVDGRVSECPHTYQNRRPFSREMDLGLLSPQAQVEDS
The conditions noted are these: at 1 µM.

Assay [16] has as its target Vascular endothelial growth factor receptor 3 (Homo sapiens) (UniProt P35916). The conditions noted are these: at 0.1 µM.
The target is the same in assay [17]. The conditions noted are these: at 1 µM.
For assay [18], the target named is Macrophage colony-stimulating factor 1 receptor (Homo sapiens) (UniProt P07333). The conditions noted are these: at 0.1 µM.
Sequence of Macrophage colony-stimulating factor 1 receptor (Homo sapiens) (P07333 whole entry): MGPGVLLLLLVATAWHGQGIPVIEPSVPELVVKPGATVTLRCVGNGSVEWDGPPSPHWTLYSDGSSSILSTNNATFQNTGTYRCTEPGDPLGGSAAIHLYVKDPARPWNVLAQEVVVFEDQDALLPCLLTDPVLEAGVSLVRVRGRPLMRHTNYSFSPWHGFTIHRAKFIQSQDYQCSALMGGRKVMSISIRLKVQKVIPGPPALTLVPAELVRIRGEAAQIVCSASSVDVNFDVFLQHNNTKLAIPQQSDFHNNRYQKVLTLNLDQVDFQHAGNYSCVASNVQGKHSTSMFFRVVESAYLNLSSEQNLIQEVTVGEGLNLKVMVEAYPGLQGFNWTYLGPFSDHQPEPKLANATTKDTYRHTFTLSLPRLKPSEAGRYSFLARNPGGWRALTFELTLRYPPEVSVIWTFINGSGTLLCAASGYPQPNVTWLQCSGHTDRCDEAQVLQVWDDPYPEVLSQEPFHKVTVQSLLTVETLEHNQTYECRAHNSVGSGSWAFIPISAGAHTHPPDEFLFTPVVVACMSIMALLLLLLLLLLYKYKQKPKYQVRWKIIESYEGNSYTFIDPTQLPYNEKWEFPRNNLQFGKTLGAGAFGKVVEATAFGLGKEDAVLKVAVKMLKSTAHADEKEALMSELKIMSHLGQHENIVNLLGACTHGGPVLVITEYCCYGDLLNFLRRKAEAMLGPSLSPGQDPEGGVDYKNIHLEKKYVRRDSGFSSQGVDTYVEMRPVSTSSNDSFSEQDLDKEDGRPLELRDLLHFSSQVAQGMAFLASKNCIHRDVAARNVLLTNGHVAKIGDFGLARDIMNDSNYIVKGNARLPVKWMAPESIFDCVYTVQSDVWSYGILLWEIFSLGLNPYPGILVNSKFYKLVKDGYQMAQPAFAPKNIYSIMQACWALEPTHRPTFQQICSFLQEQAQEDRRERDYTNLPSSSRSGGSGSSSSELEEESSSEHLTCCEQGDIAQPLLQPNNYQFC
For assay [19] the target is unchanged. The conditions noted are these: at 1 µM.
Assay [20] addresses Tyrosine-protein kinase Fyn (Homo sapiens) (UniProt P06241). As to conditions: at 0.1 µM.

Experimental findings from ChEMBL document CHEMBL1961873, “Compounds: GSK PKIS; Assays: Nanosyn kinase panel” (2012) are described below.

The inhibition is the relative decrease from the control value, in per cent.

Sequence of Vascular endothelial growth factor receptor 3 (Homo sapiens) (P35916 whole entry): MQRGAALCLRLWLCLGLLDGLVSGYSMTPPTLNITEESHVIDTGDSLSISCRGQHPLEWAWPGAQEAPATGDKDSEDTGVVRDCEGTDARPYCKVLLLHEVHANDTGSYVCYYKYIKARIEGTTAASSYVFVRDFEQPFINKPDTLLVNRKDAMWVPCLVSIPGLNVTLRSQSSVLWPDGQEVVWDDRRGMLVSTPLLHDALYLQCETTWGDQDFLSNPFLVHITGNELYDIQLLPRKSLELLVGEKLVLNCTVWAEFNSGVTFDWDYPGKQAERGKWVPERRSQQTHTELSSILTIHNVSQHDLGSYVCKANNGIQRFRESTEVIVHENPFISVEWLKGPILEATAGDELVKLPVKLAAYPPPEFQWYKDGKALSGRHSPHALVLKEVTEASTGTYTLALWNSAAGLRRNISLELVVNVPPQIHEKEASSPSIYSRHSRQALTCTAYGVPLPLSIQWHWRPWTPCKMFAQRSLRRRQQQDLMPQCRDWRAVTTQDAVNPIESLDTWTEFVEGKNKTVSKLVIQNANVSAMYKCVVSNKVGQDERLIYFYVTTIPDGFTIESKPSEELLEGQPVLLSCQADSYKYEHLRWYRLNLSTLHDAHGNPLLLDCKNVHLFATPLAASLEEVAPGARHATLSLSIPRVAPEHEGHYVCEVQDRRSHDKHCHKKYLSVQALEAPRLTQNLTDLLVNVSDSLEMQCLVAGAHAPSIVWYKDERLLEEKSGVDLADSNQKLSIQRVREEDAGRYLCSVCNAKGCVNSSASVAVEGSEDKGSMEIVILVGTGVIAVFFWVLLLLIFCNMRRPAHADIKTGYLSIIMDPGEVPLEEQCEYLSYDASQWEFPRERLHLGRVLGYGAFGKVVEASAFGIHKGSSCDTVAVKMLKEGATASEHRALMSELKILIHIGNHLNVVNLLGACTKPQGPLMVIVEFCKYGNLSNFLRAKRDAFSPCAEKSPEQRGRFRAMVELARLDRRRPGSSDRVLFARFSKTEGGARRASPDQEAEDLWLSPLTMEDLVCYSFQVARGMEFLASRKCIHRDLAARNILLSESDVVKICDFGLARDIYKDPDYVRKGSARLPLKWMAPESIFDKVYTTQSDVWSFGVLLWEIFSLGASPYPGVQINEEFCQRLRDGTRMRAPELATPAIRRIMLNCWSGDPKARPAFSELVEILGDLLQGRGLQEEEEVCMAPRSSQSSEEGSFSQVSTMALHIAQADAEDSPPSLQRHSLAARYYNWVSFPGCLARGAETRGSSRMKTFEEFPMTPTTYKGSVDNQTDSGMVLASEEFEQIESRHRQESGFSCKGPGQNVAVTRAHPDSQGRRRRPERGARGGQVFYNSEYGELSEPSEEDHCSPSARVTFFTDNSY
Sequence of Serine/threonine-protein kinase Nek6 (Homo sapiens) (Q9HC98 whole entry): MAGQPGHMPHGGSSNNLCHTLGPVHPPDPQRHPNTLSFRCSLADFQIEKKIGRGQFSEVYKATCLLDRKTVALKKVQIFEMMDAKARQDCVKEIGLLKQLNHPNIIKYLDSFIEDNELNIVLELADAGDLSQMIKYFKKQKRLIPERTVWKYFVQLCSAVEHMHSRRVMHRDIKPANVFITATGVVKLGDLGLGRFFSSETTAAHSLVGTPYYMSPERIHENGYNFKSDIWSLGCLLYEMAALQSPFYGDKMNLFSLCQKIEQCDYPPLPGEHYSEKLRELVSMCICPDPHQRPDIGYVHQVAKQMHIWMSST
Sequence of Tyrosine-protein kinase Fyn (Homo sapiens) (P06241 2-537 limits assumed): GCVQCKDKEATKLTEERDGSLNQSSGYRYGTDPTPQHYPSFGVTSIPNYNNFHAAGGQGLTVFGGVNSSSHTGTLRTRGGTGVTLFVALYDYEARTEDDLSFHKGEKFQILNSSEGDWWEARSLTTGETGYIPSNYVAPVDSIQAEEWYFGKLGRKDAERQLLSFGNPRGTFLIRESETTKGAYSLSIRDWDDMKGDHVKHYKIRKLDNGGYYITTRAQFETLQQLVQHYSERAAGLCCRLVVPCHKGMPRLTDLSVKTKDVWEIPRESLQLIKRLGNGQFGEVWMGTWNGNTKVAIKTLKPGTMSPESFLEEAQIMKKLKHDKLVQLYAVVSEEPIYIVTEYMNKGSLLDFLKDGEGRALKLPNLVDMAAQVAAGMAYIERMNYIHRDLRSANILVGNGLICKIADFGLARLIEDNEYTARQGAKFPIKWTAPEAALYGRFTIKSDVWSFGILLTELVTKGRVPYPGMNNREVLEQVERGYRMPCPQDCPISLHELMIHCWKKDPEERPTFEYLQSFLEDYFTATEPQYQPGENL

For the compound `CCc1cccc(CC)c1/C=C/c1cncc(C(=O)NC)c1`, the inhibition in assay [1] was 3.78%; in assay [2] it was 1.27%; in [3] it was 1.92%; in assay [4], 3.4%; in assay [5] it was 3.05%; in assay [6], 0.31%. The inhibition was 0.68% in assay [7]; 2.82% in assay [8]; 2.39% in [9]; 8.92% in assay [10]; -1.94% in assay [11]; 1.32% in assay [12]. The inhibition is 1.99% in assay [13]; 3.43% in assay [14]; 4.06% in assay [15]; 1.11% in assay [16]; 2.42% in assay [17]; -1.63% in assay [18]. Moreover, the inhibition in [19] was 6.91%; in assay [20] it was 3.51%.

For `NC(=O)c1cc(-c2ccncc2)cc(-c2ccccc2)c1N`, the inhibition in assay [1] came out at 14.9%; in [2], 3.64%; in assay [3], 3.27%; in assay [4], 6.42%; in assay [5] it was 6.13%; in [6] it was 2.63%. For the same compound, the inhibition was -0.35% in assay [7]; 4.53% in assay [8]; 3.98% in assay [9]; 9.48% in assay [10]; 3.74% in assay [11]; 4.45% in assay [12]. For the same compound, the inhibition in assay [13] stood at 5.13%; in assay [14], 8.7%; in assay [15] it was 2.51%; in [16] it was 2.14%; in [17] it was 6.17%; in [18] it was 22.8%. Moreover, the inhibition in assay [19] came to 64.8%; in assay [20], 6.39%.
